# Assay results from PMC7156710, “The Sox2 transcription factor binds RNA”.
# Experiments:
# Experiment in all cases: fluorescence anisotropy; 10 mM Tris-HEPES pH 7.5, 8% Ficoll, 0.05% NP-40, 135 mM KCl, 15 mM NaCl, 1 mM DTT, 0.1 mg/mL BSA; 2 nM DNA or 3 nM RNA; low values mean tight binding
# Details in all cases: protein: recombinant; tags: N-terminal His6 and thrombin site, not removed; label: 3' fluorescein; hairpin; structured_RNA
# [1] = target: Sox2-HMG (His6 retained) E78A (Homo sapiens, UniProt P48431 38-121, E78A)
# Sequence of Sox2-HMG (His6 retained) E78A (P48431 other isoform, or with tags, fused parts or gaps E78A | E78A E78A): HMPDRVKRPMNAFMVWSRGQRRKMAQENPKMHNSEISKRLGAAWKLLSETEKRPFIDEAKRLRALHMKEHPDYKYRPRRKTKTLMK
# Outline: (§1)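 Polarization on a CLARIOstar was recorded for His6-tagged, Ni-NTA-purified Sox2-HMG domains bearing alanine substitutions introduced by site-directed mutagenesis, titrated for no less than 1 h in Tris-HEPES pH 7.5 binding buffer against 2 nM fluorescein-labeled DNA or 3 nM fluorescein-labeled RNA. Triplicate titrations were each read three times. Dissociation constants were derived in Kaleidagraph and expressed as a ratio of mutant to wild type.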
# [2] = target: Sox2-HMG (His6 retained) S72A (Homo sapiens, UniProt P48431 38-121, S72A)
# Sequence of Sox2-HMG (His6 retained) S72A (P48431 other isoform, or with tags, fused parts or gaps S72A | S72A S72A): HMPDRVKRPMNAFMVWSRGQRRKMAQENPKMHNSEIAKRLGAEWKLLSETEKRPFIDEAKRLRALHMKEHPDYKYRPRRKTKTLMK
# Outline: as §1
# [3] = target: Sox2-HMG (His6 retained) E104A (Homo sapiens, UniProt P48431 38-121, E104A)
# Sequence of Sox2-HMG (His6 retained) E104A (P48431 other isoform, or with tags, fused parts or gaps E104A | E104A E104A): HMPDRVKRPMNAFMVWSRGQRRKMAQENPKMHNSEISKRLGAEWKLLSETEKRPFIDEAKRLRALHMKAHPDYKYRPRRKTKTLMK
# Outline: as §1
# [4] = target: Sox2-HMG (His6 retained) K58A (Homo sapiens, UniProt P48431 38-121, K58A)
# Sequence of Sox2-HMG (His6 retained) K58A (P48431 other isoform, or with tags, fused parts or gaps K58A | K58A K58A): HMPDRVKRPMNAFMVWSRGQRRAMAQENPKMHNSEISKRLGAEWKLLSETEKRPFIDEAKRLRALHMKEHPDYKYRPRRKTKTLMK
# Outline: as §1
# [5] = target: Sox2-HMG (His6 retained) H67A (Homo sapiens, UniProt P48431 38-121, H67A)
# Sequence of Sox2-HMG (His6 retained) H67A (P48431 other isoform, or with tags, fused parts or gaps H67A | H67A H67A): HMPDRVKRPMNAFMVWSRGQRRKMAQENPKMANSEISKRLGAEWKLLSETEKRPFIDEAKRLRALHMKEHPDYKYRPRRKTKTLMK
# Outline: as §1
# [6] = target: Sox2-HMG (His6 retained) K42A (Homo sapiens, UniProt P48431 38-121, K42A)
# Sequence of Sox2-HMG (His6 retained) K42A (P48431 other isoform, or with tags, fused parts or gaps K42A | K42A K42A): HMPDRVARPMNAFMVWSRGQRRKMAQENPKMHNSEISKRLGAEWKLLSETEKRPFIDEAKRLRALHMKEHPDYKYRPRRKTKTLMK
# Outline: as §1
# [7] = target: Sox2-HMG (His6 retained) M45A (Homo sapiens, UniProt P48431 38-121, M45A)
# Sequence of Sox2-HMG (His6 retained) M45A (P48431 other isoform, or with tags, fused parts or gaps M45A | M45A M45A): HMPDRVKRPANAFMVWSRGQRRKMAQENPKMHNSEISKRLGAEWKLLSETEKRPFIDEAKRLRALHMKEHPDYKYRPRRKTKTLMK
# Outline: as §1
# [8] = target: Sox2-HMG (His6 retained) N63A (Homo sapiens, UniProt P48431 38-121, N63A)
# Sequence of Sox2-HMG (His6 retained) N63A (P48431 other isoform, or with tags, fused parts or gaps N63A | N63A N63A): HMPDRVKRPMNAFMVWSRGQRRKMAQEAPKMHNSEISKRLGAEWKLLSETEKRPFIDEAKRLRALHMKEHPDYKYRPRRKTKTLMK
# Outline: as §1
# [9] = target: Sox2-HMG (His6 retained) K115A (Homo sapiens, UniProt P48431 38-121, K115A)
# Sequence of Sox2-HMG (His6 retained) K115A (P48431 other isoform, or with tags, fused parts or gaps K115A | K115A K115A): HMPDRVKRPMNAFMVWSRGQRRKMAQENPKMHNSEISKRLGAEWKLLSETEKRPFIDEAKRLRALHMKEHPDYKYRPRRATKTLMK
# Outline: as §1
# [10] = target: Sox2-HMG (His6 retained) E70A (Homo sapiens, UniProt P48431 38-121, E70A)
# Sequence of Sox2-HMG (His6 retained) E70A (P48431 other isoform, or with tags, fused parts or gaps E70A | E70A E70A): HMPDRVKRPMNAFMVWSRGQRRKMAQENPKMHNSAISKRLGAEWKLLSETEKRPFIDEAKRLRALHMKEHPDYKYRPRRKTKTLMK
# Outline: as §1
# [11] = target: Sox2-HMG (His6 retained) K87A (Homo sapiens, UniProt P48431 38-121, K87A)
# Sequence of Sox2-HMG (His6 retained) K87A (P48431 other isoform, or with tags, fused parts or gaps K87A | K87A K87A): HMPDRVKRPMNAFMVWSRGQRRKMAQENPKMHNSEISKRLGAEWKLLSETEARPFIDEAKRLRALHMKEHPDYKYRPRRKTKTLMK
# Outline: as §1
# [12] = target: Sox2-HMG (His6 retained) W79A (Homo sapiens, UniProt P48431 38-121, W79A)
# Sequence of Sox2-HMG (His6 retained) W79A (P48431 other isoform, or with tags, fused parts or gaps W79A | W79A W79A): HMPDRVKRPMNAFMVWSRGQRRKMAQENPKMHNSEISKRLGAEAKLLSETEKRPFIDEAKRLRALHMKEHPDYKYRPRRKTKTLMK
# Outline: as §1
# [13] = target: Sox2-HMG (His6 retained) E62A (Homo sapiens, UniProt P48431 38-121, E62A)
# Sequence of Sox2-HMG (His6 retained) E62A (P48431 other isoform, or with tags, fused parts or gaps E62A | E62A E62A): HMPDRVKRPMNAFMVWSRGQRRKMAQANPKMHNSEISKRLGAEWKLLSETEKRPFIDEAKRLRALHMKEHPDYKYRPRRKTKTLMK
# Outline: as §1
# [14] = target: Sox2-HMG (His6 retained) R114A (Homo sapiens, UniProt P48431 38-121, R114A)
# Sequence of Sox2-HMG (His6 retained) R114A (P48431 other isoform, or with tags, fused parts or gaps R114A | R114A R114A): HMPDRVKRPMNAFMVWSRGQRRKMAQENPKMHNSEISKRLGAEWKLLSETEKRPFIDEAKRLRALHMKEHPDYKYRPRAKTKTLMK
# Outline: as §1
# [15] = target: Sox2-HMG (His6 retained) S69A (Homo sapiens, UniProt P48431 38-121, S69A)
# Sequence of Sox2-HMG (His6 retained) S69A (P48431 other isoform, or with tags, fused parts or gaps S69A | S69A S69A): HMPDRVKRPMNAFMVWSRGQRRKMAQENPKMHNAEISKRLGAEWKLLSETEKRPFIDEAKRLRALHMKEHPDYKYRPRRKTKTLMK
# Outline: as §1
# [16] = target: Sox2-HMG (His6 retained) R96A (Homo sapiens, UniProt P48431 38-121, R96A)
# Sequence of Sox2-HMG (His6 retained) R96A (P48431 other isoform, or with tags, fused parts or gaps R96A | R96A R96A): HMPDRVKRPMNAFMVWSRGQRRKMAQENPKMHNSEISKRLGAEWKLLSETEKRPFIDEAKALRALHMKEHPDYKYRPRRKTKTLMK
# Outline: as §1
# [17] = target: Sox2-HMG (His6 retained) R40A (Homo sapiens, UniProt P48431 38-121, R40A)
# Sequence of Sox2-HMG (His6 retained) R40A (P48431 other isoform, or with tags, fused parts or gaps R40A | R40A R40A): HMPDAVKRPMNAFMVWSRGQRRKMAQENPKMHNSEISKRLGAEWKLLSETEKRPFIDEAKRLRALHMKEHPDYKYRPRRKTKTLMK
# Outline: as §1
# [18] = target: Sox2-HMG (His6 retained) W51A (Homo sapiens, UniProt P48431 38-121, W51A)
# Sequence of Sox2-HMG (His6 retained) W51A (P48431 other isoform, or with tags, fused parts or gaps W51A | W51A W51A): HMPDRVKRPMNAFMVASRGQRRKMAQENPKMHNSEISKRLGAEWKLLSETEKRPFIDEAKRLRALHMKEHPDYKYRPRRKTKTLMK
# Outline: as §1
# [19] = target: Sox2-HMG (His6 retained) S83A (Homo sapiens, UniProt P48431 38-121, S83A)
# Outline: as §1
# [20] = target: Sox2-HMG (His6 retained) R111A (Homo sapiens, UniProt P48431 38-121, R111A)
# Sequence of Sox2-HMG (His6 retained) R111A (P48431 other isoform, or with tags, fused parts or gaps R111A | R111A R111A): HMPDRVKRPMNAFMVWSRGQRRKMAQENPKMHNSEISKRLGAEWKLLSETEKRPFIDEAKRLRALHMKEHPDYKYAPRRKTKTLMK
# Outline: as §1
# [21] = target: Sox2-HMG (His6 retained) E84A (Homo sapiens, UniProt P48431 38-121, E84A)
# Sequence of Sox2-HMG (His6 retained) E84A (P48431 other isoform, or with tags, fused parts or gaps E84A | E84A E84A): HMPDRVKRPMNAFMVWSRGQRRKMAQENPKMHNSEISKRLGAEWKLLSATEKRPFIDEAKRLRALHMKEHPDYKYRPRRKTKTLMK
# Outline: as §1
# [22] = target: Sox2-HMG (His6 retained) K95A (Homo sapiens, UniProt P48431 38-121, K95A)
# Sequence of Sox2-HMG (His6 retained) K95A (P48431 other isoform, or with tags, fused parts or gaps K95A | K95A K95A): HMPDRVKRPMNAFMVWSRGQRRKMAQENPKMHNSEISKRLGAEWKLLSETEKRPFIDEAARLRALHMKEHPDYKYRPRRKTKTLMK
# Outline: as §1
# [23] = target: Sox2-HMG (His6 retained) F48A (Homo sapiens, UniProt P48431 38-121, F48A)
# Sequence of Sox2-HMG (His6 retained) F48A (P48431 other isoform, or with tags, fused parts or gaps F48A | F48A F48A): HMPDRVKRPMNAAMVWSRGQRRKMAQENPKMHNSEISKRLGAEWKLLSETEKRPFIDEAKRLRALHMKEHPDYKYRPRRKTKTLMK
# Outline: as §1
# [24] = target: Sox2-HMG (His6 retained) R74A (Homo sapiens, UniProt P48431 38-121, R74A)
# Sequence of Sox2-HMG (His6 retained) R74A (P48431 other isoform, or with tags, fused parts or gaps R74A | R74A R74A): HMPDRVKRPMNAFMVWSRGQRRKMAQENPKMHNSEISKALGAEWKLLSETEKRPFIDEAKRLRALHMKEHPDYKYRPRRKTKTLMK
# Outline: as §1
# [25] = target: Sox2-HMG (His6 retained) Q61A (Homo sapiens, UniProt P48431 38-121, Q61A)
# Sequence of Sox2-HMG (His6 retained) Q61A (P48431 other isoform, or with tags, fused parts or gaps Q61A | Q61A Q61A): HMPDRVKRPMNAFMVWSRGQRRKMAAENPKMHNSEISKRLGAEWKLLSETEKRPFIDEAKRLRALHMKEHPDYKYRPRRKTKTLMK
# Outline: as §1
# [26] = target: Sox2-HMG (His6 retained) R88A (Homo sapiens, UniProt P48431 38-121, R88A)
# Sequence of Sox2-HMG (His6 retained) R88A (P48431 other isoform, or with tags, fused parts or gaps R88A | R88A R88A): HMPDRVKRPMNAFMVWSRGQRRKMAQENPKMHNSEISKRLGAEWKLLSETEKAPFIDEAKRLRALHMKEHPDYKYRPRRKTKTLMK
# Outline: as §1
# [27] = target: Sox2-HMG (His6 retained) K73A (Homo sapiens, UniProt P48431 38-121, K73A)
# Sequence of Sox2-HMG (His6 retained) K73A (P48431 other isoform, or with tags, fused parts or gaps K73A | K73A K73A): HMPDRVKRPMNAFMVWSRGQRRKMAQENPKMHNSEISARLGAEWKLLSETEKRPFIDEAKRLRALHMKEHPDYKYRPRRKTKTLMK
# Outline: as §1
# [28] = target: Sox2-HMG (His6 retained) E86A (Homo sapiens, UniProt P48431 38-121, E86A)
# Outline: as §1
# [29] = target: Sox2-HMG (His6 retained) R53A (Homo sapiens, UniProt P48431 38-121, R53A)
# Sequence of Sox2-HMG (His6 retained) R53A (P48431 other isoform, or with tags, fused parts or gaps R53A | R53A R53A): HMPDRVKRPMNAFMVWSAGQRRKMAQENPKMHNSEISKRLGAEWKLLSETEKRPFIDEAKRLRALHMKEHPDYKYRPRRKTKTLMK
# Outline: as §1
# [30] = target: Sox2-HMG (His6 retained) R113A (Homo sapiens, UniProt P48431 38-121, R113A)
# Sequence of Sox2-HMG (His6 retained) R113A (P48431 other isoform, or with tags, fused parts or gaps R113A | R113A R113A): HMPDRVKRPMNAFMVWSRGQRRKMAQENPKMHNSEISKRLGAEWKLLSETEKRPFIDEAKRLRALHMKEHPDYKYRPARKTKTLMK
# Outline: as §1
# [31] = target: Sox2-HMG (His6 retained) T85A (Homo sapiens, UniProt P48431 38-121, T85A)
# Sequence of Sox2-HMG (His6 retained) T85A (P48431 other isoform, or with tags, fused parts or gaps T85A | T85A T85A): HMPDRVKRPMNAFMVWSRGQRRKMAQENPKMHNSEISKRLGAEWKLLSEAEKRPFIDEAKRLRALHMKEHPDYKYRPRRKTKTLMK
# Outline: as §1
# [32] = target: Sox2-HMG (His6 retained) M49A (Homo sapiens, UniProt P48431 38-121, M49A)
# Sequence of Sox2-HMG (His6 retained) M49A (P48431 other isoform, or with tags, fused parts or gaps M49A | M49A M49A): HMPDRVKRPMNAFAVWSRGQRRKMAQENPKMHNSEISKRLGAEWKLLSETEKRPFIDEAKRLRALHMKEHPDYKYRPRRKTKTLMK
# Outline: as §1
# [33] = target: Sox2-HMG (His6 retained) R56A (Homo sapiens, UniProt P48431 38-121, R56A)
# Sequence of Sox2-HMG (His6 retained) R56A (P48431 other isoform, or with tags, fused parts or gaps R56A | R56A R56A): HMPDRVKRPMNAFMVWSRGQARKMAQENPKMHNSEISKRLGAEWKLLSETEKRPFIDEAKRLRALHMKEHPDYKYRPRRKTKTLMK
# Outline: as §1
# [34] = target: Sox2-HMG (His6 retained) K80A (Homo sapiens, UniProt P48431 38-121, K80A)
# Sequence of Sox2-HMG (His6 retained) K80A (P48431 other isoform, or with tags, fused parts or gaps K80A | K80A K80A): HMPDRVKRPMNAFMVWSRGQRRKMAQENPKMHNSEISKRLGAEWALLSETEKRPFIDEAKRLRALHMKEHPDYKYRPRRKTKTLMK
# Outline: as §1
# [35] = target: Sox2-HMG (His6 retained) Y110A (Homo sapiens, UniProt P48431 38-121, Y110A)
# Sequence of Sox2-HMG (His6 retained) Y110A (P48431 other isoform, or with tags, fused parts or gaps Y110A | Y110A Y110A): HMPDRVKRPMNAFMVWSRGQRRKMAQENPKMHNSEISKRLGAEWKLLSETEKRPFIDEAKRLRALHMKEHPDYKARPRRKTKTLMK
# Outline: as §1
# [36] = target: Sox2-HMG (His6 retained) K103A (Homo sapiens, UniProt P48431 38-121, K103A)
# Sequence of Sox2-HMG (His6 retained) K103A (P48431 other isoform, or with tags, fused parts or gaps K103A | K103A K103A): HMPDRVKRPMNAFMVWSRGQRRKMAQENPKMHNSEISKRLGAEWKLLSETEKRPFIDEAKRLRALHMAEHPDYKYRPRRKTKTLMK
# Outline: as §1
# [37] = target: Sox2-HMG (His6 retained) K109A (Homo sapiens, UniProt P48431 38-121, K109A)
# Sequence of Sox2-HMG (His6 retained) K109A (P48431 other isoform, or with tags, fused parts or gaps K109A | K109A K109A): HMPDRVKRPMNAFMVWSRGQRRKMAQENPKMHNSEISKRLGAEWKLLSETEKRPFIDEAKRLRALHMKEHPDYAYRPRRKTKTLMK
# Outline: as §1
# [38] = target: Sox2-HMG (His6 retained) R43A (Homo sapiens, UniProt P48431 38-121, R43A)
# Sequence of Sox2-HMG (His6 retained) R43A (P48431 other isoform, or with tags, fused parts or gaps R43A | R43A R43A): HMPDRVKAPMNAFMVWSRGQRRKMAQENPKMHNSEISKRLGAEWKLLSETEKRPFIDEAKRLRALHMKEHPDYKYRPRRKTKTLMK
# Outline: as §1
# [39] = target: Sox2-HMG (His6 retained) R57A (Homo sapiens, UniProt P48431 38-121, R57A)
# Sequence of Sox2-HMG (His6 retained) R57A (P48431 other isoform, or with tags, fused parts or gaps R57A | R57A R57A): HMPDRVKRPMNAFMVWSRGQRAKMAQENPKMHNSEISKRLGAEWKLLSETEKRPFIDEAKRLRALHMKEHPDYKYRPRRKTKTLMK
# Outline: as §1
# [40] = target: Sox2-HMG (His6 retained) R98A (Homo sapiens, UniProt P48431 38-121, R98A)
# Sequence of Sox2-HMG (His6 retained) R98A (P48431 other isoform, or with tags, fused parts or gaps R98A | R98A R98A): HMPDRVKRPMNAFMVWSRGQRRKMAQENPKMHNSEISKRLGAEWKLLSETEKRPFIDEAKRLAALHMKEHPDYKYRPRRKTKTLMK
# Outline: as §1
# [41] = target: Sox2-HMG (His6 retained) N68A (Homo sapiens, UniProt P48431 38-121, N68A)
# Sequence of Sox2-HMG (His6 retained) N68A (P48431 other isoform, or with tags, fused parts or gaps N68A | N68A N68A): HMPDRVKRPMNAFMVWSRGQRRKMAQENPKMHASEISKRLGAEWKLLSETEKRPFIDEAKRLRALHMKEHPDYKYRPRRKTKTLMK
# Outline: as §1
# [42] = target: Sox2-HMG (His6 retained) P112A (Homo sapiens, UniProt P48431 38-121, P112A)
# Sequence of Sox2-HMG (His6 retained) P112A (P48431 other isoform, or with tags, fused parts or gaps P112A | P112A P112A): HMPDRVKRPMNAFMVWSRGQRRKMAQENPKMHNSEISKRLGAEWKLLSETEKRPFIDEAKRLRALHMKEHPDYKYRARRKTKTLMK
# Outline: as §1
# [43] = target: Sox2-HMG (His6 retained) N46A (Homo sapiens, UniProt P48431 38-121, N46A)
# Sequence of Sox2-HMG (His6 retained) N46A (P48431 other isoform, or with tags, fused parts or gaps N46A | N46A N46A): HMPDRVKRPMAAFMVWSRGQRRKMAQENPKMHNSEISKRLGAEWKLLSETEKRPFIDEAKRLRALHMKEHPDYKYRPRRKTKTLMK
# Outline: as §1
# [44] = target: Sox2-HMG (His6 retained) K65A (Homo sapiens, UniProt P48431 38-121, K65A)
# Sequence of Sox2-HMG (His6 retained) K65A (P48431 other isoform, or with tags, fused parts or gaps K65A | K65A K65A): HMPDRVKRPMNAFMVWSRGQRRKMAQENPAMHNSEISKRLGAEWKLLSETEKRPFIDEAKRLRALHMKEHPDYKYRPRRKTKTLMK
# Outline: as §1
# [45] = target: Sox2-HMG (His6 retained) H101A (Homo sapiens, UniProt P48431 38-121, H101A)
# Sequence of Sox2-HMG (His6 retained) H101A (P48431 other isoform, or with tags, fused parts or gaps H101A | H101A H101A): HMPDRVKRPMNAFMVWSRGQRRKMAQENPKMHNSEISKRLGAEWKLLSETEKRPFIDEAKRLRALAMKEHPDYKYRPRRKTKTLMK
# Outline: as §1
# [46] = target: Sox2-HMG (His6 retained) P64A (Homo sapiens, UniProt P48431 38-121, P64A)
# Sequence of Sox2-HMG (His6 retained) P64A (P48431 other isoform, or with tags, fused parts or gaps P64A | P64A P64A): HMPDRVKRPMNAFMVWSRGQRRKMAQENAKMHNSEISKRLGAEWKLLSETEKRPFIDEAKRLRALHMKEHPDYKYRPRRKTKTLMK
# Outline: as §1
# [47] = target: Sox2-HMG (His6 retained) M66A (Homo sapiens, UniProt P48431 38-121, M66A)
# Sequence of Sox2-HMG (His6 retained) M66A (P48431 other isoform, or with tags, fused parts or gaps M66A | M66A M66A): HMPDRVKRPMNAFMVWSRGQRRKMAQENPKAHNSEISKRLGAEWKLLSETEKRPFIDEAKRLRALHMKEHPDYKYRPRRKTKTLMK
# Outline: as §1
# [48] = target: Sox2-HMG (His6 retained) H105A (Homo sapiens, UniProt P48431 38-121, H105A)
# Sequence of Sox2-HMG (His6 retained) H105A (P48431 other isoform, or with tags, fused parts or gaps H105A | H105A H105A): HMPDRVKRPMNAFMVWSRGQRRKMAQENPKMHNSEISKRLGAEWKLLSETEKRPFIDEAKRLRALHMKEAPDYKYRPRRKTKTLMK
# Outline: as §1
sequence,measurement,setting,value
GGUCUUAAGGUGCGGGCGAAAGUCUGUACCUCUGGGACC,binding signal,[1],0.9 ± 0.5 Kd(mutant)/Kd(WT)
same,binding signal,[2],1 ± 0.6 Kd(mutant)/Kd(WT)
same,binding signal,[3],1 ± 0.5 Kd(mutant)/Kd(WT)
same,binding signal,[4],0.8 ± 0.4 Kd(mutant)/Kd(WT)
same,binding signal,[5],3.7 ± 1.7 Kd(mutant)/Kd(WT)
same,binding signal,[6],7.9 ± 2.7 Kd(mutant)/Kd(WT)
same,binding signal,[7],0.9 ± 0.5 Kd(mutant)/Kd(WT)
same,binding signal,[8],1.3 ± 0.2 Kd(mutant)/Kd(WT)
same,binding signal,[9],3.6 ± 1.4 Kd(mutant)/Kd(WT)
same,binding signal,[10],1.2 ± 0.4 Kd(mutant)/Kd(WT)
same,binding signal,[11],4.1 ± 1.4 Kd(mutant)/Kd(WT)
same,binding signal,[12],50 ± 19 Kd(mutant)/Kd(WT)
same,binding signal,[13],1.6 ± 0.8 Kd(mutant)/Kd(WT)
same,binding signal,[14],9.2 ± 2.3 Kd(mutant)/Kd(WT)
same,binding signal,[15],1.6 ± 0.5 Kd(mutant)/Kd(WT)
same,binding signal,[16],0.8 ± 0.3 Kd(mutant)/Kd(WT)
same,binding signal,[17],2.7 ± 0.3 Kd(mutant)/Kd(WT)
same,binding signal,[18],78 ± 13 Kd(mutant)/Kd(WT)
same,binding signal,[19],1.8 ± 0.6 Kd(mutant)/Kd(WT)
same,binding signal,[20],2.2 ± 1.2 Kd(mutant)/Kd(WT)
same,binding signal,[21],0.9 ± 0.5 Kd(mutant)/Kd(WT)
same,binding signal,[22],3.2 ± 1.2 Kd(mutant)/Kd(WT)
same,binding signal,[23],16 ± 2 Kd(mutant)/Kd(WT)
same,binding signal,[24],0.9 ± 0.5 Kd(mutant)/Kd(WT)
same,binding signal,[25],0.8 ± 0.5 Kd(mutant)/Kd(WT)
same,binding signal,[26],0.7 ± 0.2 Kd(mutant)/Kd(WT)
same,binding signal,[27],6.9 ± 0.2 Kd(mutant)/Kd(WT)
same,binding signal,[28],0.9 ± 0.6 Kd(mutant)/Kd(WT)
same,binding signal,[29],1.7 ± 0.6 Kd(mutant)/Kd(WT)
same,binding signal,[30],3.1 ± 1.3 Kd(mutant)/Kd(WT)
same,binding signal,[31],0.9 ± 0.3 Kd(mutant)/Kd(WT)
same,binding signal,[32],0.7 ± 0.4 Kd(mutant)/Kd(WT)
same,binding signal,[33],3 ± 0.3 Kd(mutant)/Kd(WT)
same,binding signal,[34],40 ± 15 Kd(mutant)/Kd(WT)
same,binding signal,[35],1.7 ± 0.6 Kd(mutant)/Kd(WT)
same,binding signal,[36],2.5 ± 1.1 Kd(mutant)/Kd(WT)
same,binding signal,[37],7.4 ± 2.5 Kd(mutant)/Kd(WT)
same,binding signal,[38],2.8 ± 0.6 Kd(mutant)/Kd(WT)
same,binding signal,[39],1.3 ± 0.5 Kd(mutant)/Kd(WT)
same,binding signal,[40],5.5 ± 1.9 Kd(mutant)/Kd(WT)
same,binding signal,[41],1 ± 0.1 Kd(mutant)/Kd(WT)
same,binding signal,[42],1.8 ± 0.8 Kd(mutant)/Kd(WT)
same,binding signal,[43],3.5 ± 1.1 Kd(mutant)/Kd(WT)
same,binding signal,[44],2.6 ± 0.7 Kd(mutant)/Kd(WT)
same,binding signal,[45],2.2 ± 0.9 Kd(mutant)/Kd(WT)
same,binding signal,[46],2 ± 0.7 Kd(mutant)/Kd(WT)
same,binding signal,[47],1.3 ± 0.5 Kd(mutant)/Kd(WT)
same,binding signal,[48],2 ± 1 Kd(mutant)/Kd(WT)
